# Data published in the OligoGym collection.
# Molecular target: HCK
# Experiment: pooled miR-30 sensor sort-seq; sequence = guide strand
# Details: shRNA
# Also: reference of the scale not given here.
row,Sequence,sensor-assay potency score (higher = more potent)
1,TTCTTCTCCAGCTTGAGGGATT,-0.963
2,TTGTTGTAGGTGGCCATCCAGA,-1.38
3,TTAGTGGTCTCGCTATCCCGGA,-1.31
4,TTCCCTTCCAAATCACAGCTGT,0.224
5,TTTGACCAGCTTGTCATGCTGC,0.268
6,TAGTGGTCTCGCTATCCCGGAT,-0.53
7,TCGTTGTCCTCAATGACCCGGG,-0.328
8,TTTGAGAATGTATTGCCTCCGA,-0.315
9,TGATGTTGTAGAGCTCCTCTGG,-0.148
10,TTCCTCTAGGACCACCATCTGG,-1.25
11,TTTAGTGGTCTCGCTATCCCGG,-0.689
12,TTGGTGTGCTTGTTGTAGGTGG,-0.387

# Molecular target: HCST
# Experiment: as above
# Details: shRNA
row,Sequence,sensor-assay potency score (higher = more potent)
1,TCTCTCTCCTGGAGTCGTCTGA,-1.08
2,TTGATGTAGACTTTGCCATCTT,-0.308
3,TTGCCATCTTCTTGGGCGGGGC,-1.23
4,TCTCTCCTGGAGTCGTCTGAGC,-1.45
5,ATGAGCAGCGATGCCACCGCAT,-1.5
6,TGTTGATGTAGACTTTGCCATC,-1.89
7,AGACTTTGCCATCTTCTTGGGC,-0.803
8,TGTAGACTTTGCCATCTTCTTG,-1.11
9,AACAAGAGCCTGAAGTGCCAGG,-0.933
10,TAGACTTTGCCATCTTCTTGGG,-0.36
11,TTTGCCATCTTCTTGGGCGGGG,0.0264
12,TAGACTTTGCCATCTTGGGCGG,-0.81

# Molecular target: HDGF
# Experiment: as above
# Details: shRNA
row,Sequence,sensor-assay potency score (higher = more potent)
1,TTCCCTTCCTCGTCGCTGCTGC,-0.283
2,TTCCACACAGCTCTTTTTCTGG,-0.811
3,TTTCTCGTTCTTCTCCTTGGCT,-0.305
4,TTCTCGTTCTTCTCCTTGGCTG,-0.535
5,TTTCTCTCTGTCCTCTCAGTGG,-1.16
6,TAAGGGAAGAGGTCTTTGGGGC,-0.718
7,TTCTTTTCCACCTCCATAGGAA,-0.534
8,TCAGGCATCTCGTCAATCCGGG,-0.426
9,TAGAACTGAAATCATCTACGGT,-0.169
10,TCTGGTGACAACACTGAGGGGG,0.602
11,TCTGGGAGGACTGATAGCCGGA,-0.805
12,TTCTCAGAGCTAAACTTCCAAA,-1.28
